Results taken from PubChem BioAssay (NCI).
“And” between values parts separate entries of the source, which are not always exact repeats. Identical values can stand only once. The panel holds about 83,000 compounds, 20% with a hit somewhere; the sample as a whole holds those more often.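 48-hour exposure, single concentration, 96-well plates; percent growth endpoint where 0 means no net growth. Active: below 10.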 The source made the active and inactive calls.

The compounds below were run on EKVX NSCLC (assay: NCI-60 one-dose screen, 48 h (100 = growth as untreated, 0 = no growth, -100 = all killed)). Conditions: 100 µM.

SMILES | growth
COc1ccc(C(=O)/C=C/c2ccc(OCc3cccc(C(F)(F)F)c3)c(OC)c2)cc1OC | 16.1% (inactive)
CCN(Cc1ccccc1)c1ccc(/C=C2\COc3ccccc3C2=O)cc1 | 36.9% (inactive)
COc1ccc(C(=O)/C=C/c2ccc(OCc3ccc(Cl)cc3)cc2)cc1OC | 29.1% (inactive)
CC(=O)/C=C/c1ccc(OCc2ccc(C(C)(C)C)cc2)cc1 | 24.8% (inactive)
O=C(/C=C/c1cccc(Oc2ccc(Cl)cc2)c1)c1ccccc1 | -79.6% (active)
CC(=O)/C=C/c1ccc(OCc2ccc(Cl)cc2)cc1 | 28.8% (inactive)
CC(=O)/C=C/c1ccc(N(CCO)Cc2ccc(C(C)(C)C)cc2)cc1 | -86.5% (active)
CC(=O)/C=C/c1ccc(N(C)Cc2ccc(C(C)(C)C)cc2)cc1 | -39.2% (active)

The compounds below were run on SN12C renal in the same assay as above. Conditions: 10 µM.

SMILES | growth
COc1ccc(C(=O)/C=C/c2ccc(OCc3cccc(C(F)(F)F)c3)c(OC)c2)cc1OC | 97% (inactive)
CCN(Cc1ccccc1)c1ccc(/C=C2\COc3ccccc3C2=O)cc1 | 94.5% (inactive)
COc1ccc(C(=O)/C=C/c2ccc(OCc3ccc(Cl)cc3)cc2)cc1OC | 107% (inactive)
CC(=O)/C=C/c1ccc(OCc2ccc(C(C)(C)C)cc2)cc1 | 80% (inactive)
O=C(/C=C/c1cccc(Oc2ccc(Cl)cc2)c1)c1ccccc1 | 111% (inactive)
CC(=O)/C=C/c1ccc(OCc2ccc(Cl)cc2)cc1 | 102% (inactive)
CC(=O)/C=C/c1ccc(N(CCO)Cc2ccc(C(C)(C)C)cc2)cc1 | 73% (inactive)
CC(=O)/C=C/c1ccc(N(C)Cc2ccc(C(C)(C)C)cc2)cc1 | 90.6% (inactive)

Same assay, conditions: 10 µM unless noted

SMILES | growth
CN(C)CCCn1c2nc(=O)[nH]c(=O)c-2nc2cc(Cl)c(Cl)cc21 | 70.5% (inactive)
C=C(CNCCc1ccc(O)cc1)[C@@H]1CC[C@]2(CO)CC[C@]3(C)[C@H](CC[C@@H]4[C@@]5(C)CCC(NCCc6ccc(O)cc6)C(C)(C)[C@@H]5CC[C@]43C)[C@@H]12 (some centres not stated) | -85.1% (active)
O=C1/C(=C/c2cn(-c3ccccc3)nc2-c2ccccc2)SC(=S)N1c1ccc(Cl)cc1 | 69.2% (inactive)
CCCNNC(=O)/C=C/c1ccc(CNCCc2c(C)[nH]c3ccccc23)cc1 | 26.3% [2.5 µM] (inactive)
C=CCNC(=O)Cc1c(-c2ccc(OC)cc2)oc2c(OC)c3c(c(OC)c12)OCO3 | 94.6% (inactive)
CC1=C2[C@@H](CC1)[C@]1(C)O[C@@](C(C)C)(C[C@H]1OC(=O)CO)[C@H]2OC(=O)C1CC1c1ccccc1 (some centres not stated) | 61.5% (inactive)
O=C([C@H]1C[C@H]1c1ccc(S(F)(F)(F)(F)F)cc1)N1CCN(c2cc(Cl)ccc2C(F)(F)F)CC1 | 101% (inactive)
O=C(Cc1ccc(F)cc1)c1ccccc1 | 99.4% (inactive)
COc1cc2cc(NCc3ccncc3)nc(C)c2cc1OC | 97.1% (inactive)
CN1Cn2c(ccc2C(F)(F)F)C(=O)CS1(=O)=O | 104% (inactive)
O=C1C=C(Nc2ccccc2)c2ncccc2C1=O | -88.8% (active)
C=C1C(=O)O[C@H]2[C@H]1CC/C(COC(=O)NCc1ccc(Cn3c(=O)sn(CCCI)c3=O)cc1)=C\CC[C@@]1(C)O[C@@H]21 | 2.19% (active)
COc1ccc(Cn2cc(C(=O)Nc3cccnc3Nc3ccccc3)nn2)cc1 | 86.5% (inactive)
NNCCc1ccccc1 | 96.2% (inactive) and 93% (inactive)
CCN(CC)CC#CCOC(=O)[C@]1(C)CCC[C@]2(C)c3ccc(C(C)C)cc3CC[C@@H]12 | 83.8% (inactive)
COc1cc2c(cc1OCCCOC1=C=C=C(c3ccc4c(c3)c3cc(-c5ccc(OCCCOc6cc7c(cc6OC)C(=O)N6CCC[C@H]6C=N7)cc5)ccc3n4S(=O)(=O)c3ccc(C)cc3)C=C1)N=C[C@@H]1CCCN1C2=O | -17.2% (active)
O=C(CCl)N(O)c1ccc(/C=C/c2ccccc2)cc1 | 63.3% (inactive) and 48.8% (inactive)
COc1cc(/C=C/C(=O)c2ccc(NC(=O)CSc3nnc(-c4cc(-c5ccccc5)nc5ccccc45)n3-c3ccccc3)cc2)cc(OC)c1OC | 83.8% (inactive)
Nc1[nH]nc(Nc2ccccc2)c1-c1nc2ccccc2s1 | 34.2% (inactive)
C[C@]12CCc3c(ccc4cc(O)ccc34)[C@@H]1C[C@H](O)[C@@H]2O | 93% (inactive)
Cn1cc(-c2csc(-c3cn(CCOC(N)=O)c4ccccc34)n2)c2cccnc21 | 88.3% (inactive)
